# IL1B secr inh = qHTS for Inhibitors of Inflammasome Signaling: IL-1-beta AlphaLISA Primary Screen; THP-1 LPS/ATP IL-1B secretion, AlphaLISA, 16 h; active compounds read low; activity change, % at 57.5 µM; 4.7% of 360,000 active; AID 743279, 2014; in the data active means activity change below about -50%; inconclusive means mostly about -30% to -49%
#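 Secreted IL-1B measured by AlphaLISA bead assay after 16 h compound exposure of THP-1 cells; compounds (final up to 57.5 uM) added 1 h before LPS (250 ng/mL) and ATP (1.25 mM) stimulation; lower signal means less secretion.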
# DT40 TDP1 CPT = qHTS for Inhibitors of human tyrosyl-DNA phosphodiesterase 1 (TDP1): qHTS in cells in presence of CPT; 12% of 420,000 active; chicken DT40 Tdp1-/-;hTDP1 cells + 20 nM CPT, ATP luminescence, 48 h; Potency, µM (top dose mostly 46.2 µM), for the others: at the highest dose activity change, negative = growth inhibition, most hits filed as inhibitors; further: potency means the concentration at half of the fitted maximal effect; nearly all actives have a fitted effect of over 55% in size
#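 Cell growth measured by CellTiter-Glo luminescence after a minimum 48 h, 37 C compound exposure with 20 nM CPT in Tdp1-knockout DT40 cells stably expressing hTDP1, seeded 400/well; qHTS titration format.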
# DT40 TDP1 no CPT = qHTS for Inhibitors of human tyrosyl-DNA phosphodiesterase 1 (TDP1): qHTS in cells in absence of CPT | DT40 Tdp1-/- hTDP1 cells, no CPT, ATP luminescence, 48 h | Potency, µM (series often up to 46.2 µM), for inactives: at the highest dose activity change, negative = growth inhibition, usual class: inhibitors | 15% of 420,000 active | AID 686978, 2013; further: potency means the concentration at half of the fitted maximal effect; nearly all actives have a fitted effect of over 55% in size
#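 A cellular qHTS used chicken DT40 cells lacking endogenous Tdp1 but carrying stably transfected human TDP1. Compounds were applied without camptothecin, and cell growth kinetics were judged by ATP-dependent luminescence after ≥48 hr.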
# HT1080 IDH1KD tx = qHTS for induction of synthetic lethality in tumor cells producing 2HG: qHTS for the HT-1080-IDH1KD cell line; HT-1080 IDH1 knockdown viability, ATP luminescence, 48 h; Potency, µM (highest dose often 46.1 µM), for the others: at the highest dose activity, negative = toxicity, most hits filed as cytotoxic; 2% of 360,000 active;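 further: potency means the concentration at half of the fitted maximal effect; 0% = DMSO wells and -100% = cell-free medium wells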
#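 Assay cells: HT-1080 with IDH1 knockdown, 750 per well, RPMI/5% FBS. Exposure: 48 h at 37 °C following 2 h pre-incubation. Read: CellTiter-Glo luminescence; fitted concentration-response, curve class assigned.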
# HT1080NT lethal = qHTS for induction of synthetic lethality in tumor cells producing 2HG: qHTS for the HT-1080-NT fibrosarcoma cell line; HT-1080-NT fibrosarcoma viability, CellTiter-Glo ATP luminescence, 48 h; Potency, µM (titrated, usually from 46.1 µM), for the others: at the highest dose activity, negative = less viability, most hits filed as cytotoxic; 1.6% of 360,000 active; AID 686970, 2013;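 further: NT is the 2HG producing partner of a matched IDH1 knockdown line; potency means the concentration at half of the fitted maximal effect; 0% = DMSO-treated cells and -100% = media-only wells without cells; nearly all actives have a fitted effect of over 55% in size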
#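 A 48-hour cytotoxicity screen used HT-1080-NT cells plated 2 hours before compound delivery. ATP-based CellTiter-Glo luminescence measured viability, normalized to DMSO and no-cell controls.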
# 12-LOX inh = Primary qHTS assay for inhibitors of human arachidonate 12S-lipoxygenase (ALOX12): Round 2. AID 1671190, 2021. Potency, µM (titrated, usually from 108 µM), without a hit: top-dose activity change, negative = inhibition, actives largely listed as inhibitors. 1.1% of 580,000 active. Polyunsaturated fatty acid lipoxygenase ALOX12 (Homo sapiens), P18054. purified 12hLO, xylenol orange hydroperoxide absorbance; further: potency means the concentration at half of the fitted maximal effect
# Target sequence (P18054 whole entry, looked up): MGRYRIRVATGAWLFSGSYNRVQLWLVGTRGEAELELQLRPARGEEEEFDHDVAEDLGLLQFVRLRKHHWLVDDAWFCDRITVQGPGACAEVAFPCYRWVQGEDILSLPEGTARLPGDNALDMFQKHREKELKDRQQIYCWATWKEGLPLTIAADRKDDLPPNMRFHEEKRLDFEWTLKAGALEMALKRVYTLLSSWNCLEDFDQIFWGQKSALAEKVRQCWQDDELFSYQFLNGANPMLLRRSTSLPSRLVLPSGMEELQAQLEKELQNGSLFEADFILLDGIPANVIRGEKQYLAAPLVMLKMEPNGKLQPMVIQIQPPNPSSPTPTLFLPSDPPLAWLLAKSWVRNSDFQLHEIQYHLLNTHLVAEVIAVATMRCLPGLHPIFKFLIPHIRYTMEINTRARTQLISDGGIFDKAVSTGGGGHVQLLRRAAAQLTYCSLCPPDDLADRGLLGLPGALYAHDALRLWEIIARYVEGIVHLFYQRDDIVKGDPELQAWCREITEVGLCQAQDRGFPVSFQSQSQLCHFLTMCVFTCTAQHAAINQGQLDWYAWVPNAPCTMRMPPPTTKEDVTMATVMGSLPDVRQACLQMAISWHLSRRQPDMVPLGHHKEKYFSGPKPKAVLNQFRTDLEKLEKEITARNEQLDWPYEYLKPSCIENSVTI
#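 Hydroperoxide product was detected by ferrous iron/xylenol orange as the 573 to 405 nm absorbance ratio. Arachidonic acid at 40 uM (final) was turned over for 30 min at room temperature by 150 nM human 12hLO, pH 7.0 Hepes buffer, after 15 min compound preincubation.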
# Starred values were filed as active, the others as inactive; ? = inconclusive; . = no result shown; [ ] = remark or other dose. The entries come from a sample that favours hits as a whole. Unless noted, the call rests on the fitted dose curve; in most records, active means well fitted curve in the direction sought with a large enough effect; inconclusive means small, poorly fitted or top-dose-only effect, or another doubt; inactive means no such curve, though single readings can be large; an effect the other way counts as inactive or inconclusive. Unless noted, on the % scale 0 is the no-effect control and ±100 the full control effect.
SMILES,IL1B secr inh,DT40 TDP1 CPT,DT40 TDP1 no CPT,HT1080 IDH1KD tx,HT1080NT lethal,12-LOX inh
COc1ccccc1OC1(C(=O)O)CCN(C(=O)CCC2CC2)CC1,.,.,.,.,.,49.6%
CCOc1ccc(-n2nc(C(=O)Nc3cccc(C(F)(F)F)c3)c3ccccc3c2=O)cc1,.,.,.,.,.,-32.4%
O=C(NC1CCCCC1)C(c1ccnc2ccccc12)n1c(=O)c(-c2cc3ccccc3[nH]2)nc2ccccc21 (stereo not drawn),-11.8,?,14.6µM*,-25.1%,?,?
CNC(=O)c1ccc(Nc2cc(Nc3ccccc3S(=O)(=O)C(C)C)c3cc[nH]c3n2)nc1,.,.,.,.,.,0.968µM*
CC(=O)c1c(C)[nH]c(C(=O)Nc2cccc(C#N)c2)c1C,-3.7,-20.5%,16.4µM*,-3.5%,-6.3%,-21.5%
NC(=O)c1sc2nc3c(c(-c4ccco4)c2c1N)CCC3,-80.0*,?,14.1µM*,-25.6%,0.0%,-51.6%
O=C(CCc1c[nH]c2ccccc12)Nc1ccc(F)cc1F,.,.,.,.,.,-0.5%
COCc1ccc(-c2c(-c3ccc(OC)cc3)oc(=O)c3cc(OC)c(OC)cc23)cc1,28.1,?,23.1µM*,-14.7%,-9.8%,-8.6%
Cc1ccccc1C1CC(c2cccs2)Nc2nnnn21 (stereo not drawn),?,-7.1%,6.51µM*,-10.6%,-1.6%,-0.6%
CCOc1ccc(NC(=O)COc2ccc(C(=O)NCc3cccnc3)cc2OC)cc1,4.9,?,?,3.7%,0.7%,-28.9%
CCC(=O)N1CCc2cc(Br)cc(S(=O)(=O)N3CCCC(C(=O)Nc4cccc(F)c4)C3)c21 (stereo not drawn),.,23.1µM*,18.4µM*,.,.,-21.8%
CCN(Cc1ccccc1)C(=O)c1ccc(N(C)S(=O)(=O)c2ccc(C)cc2)cc1,-2.8,18.4µM*,14.6µM*,-9.2%,-4.8%,?
O=C(CCC[C@@H]1[C@H]2CCCN3CCC[C@@H](CN1C(=O)NCc1ccc(F)cc1)[C@@H]23)NCC1CC1,.,.,.,.,.,29.3%
c1ccc(N2CCN(Cc3ccnc4ccccc34)CC2)cc1,-23.8,25.9µM*,20.6µM*,?,-3.7%,0.0%
COc1ccccc1CNC(=O)c1c(OCC(C)C)cc(=O)n2c1CCCCC2,.,.,.,.,.,38.8%
COc1cc(C(C)=O)ccc1OCc1cccc(C#N)c1,.,.,.,.,.,-23.4%
Cc1ccc(NC(=O)c2cc(S(=O)(=O)N(C)C3CCCCC3)ccc2F)cc1C,.,18.4µM*,18.4µM*,.,.,4.0%
COc1cccc(C2CC(OCCF)=CC(=O)O2)c1 (stereo not drawn),13.5,?,-9.9%,-22.1%,-13.8%,25.7%
Cc1c(-c2ccccc2)cc(-c2ccccc2)nc1-c1ccccc1,.,.,.,.,.,5.5%
CC(C(=O)Nc1ccccc1-c1ccccc1)N(C)Cc1nc2ccccc2c(=O)[nH]1 (stereo not drawn),18.1,13µM*,20.6µM*,23.1µM*,23.1µM*,45.5%
CC1(S(=O)(=O)O)CC(=O)c2ccccc2C1=O (stereo not drawn),?,7.31µM*,5.17µM*,20.6µM*,18.4µM*,-20.5%
COCCn1c(=S)[nH]c2cc(C(=O)N3CCCC(C)C3)ccc2c1=O (stereo not drawn),14.7,25.9µM*,?,-14.0%,-4.1%,-7.0%
Cc1sc2nc(SCC(=O)C(C)(C)C)n(Cc3ccco3)c(=O)c2c1C,19.7,13µM*,13µM*,6.31µM*,7.08µM*,-24.1%

# Screening results: PubChem, National Center for Advancing Translational Sciences (NCATS)
